Data on 46 molecules can be found in PubChem BioAssay AID1794835 (Parasite Biology Lab, Institute for Biomedicine and …, 2023).

What is called inhibition is the change of the read-out against control, counted positive when it falls.

The nature of the experiment: anti-Giardia activity of synthetic compounds – Compounds Australia Scaffold Library subset, 24/48 h, primary screen (AID 1794835).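 For inhibition: 0% = parasite counts in DMSO vehicle wells.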 Particulars: Giardia lamblia BRIS/91/HEPU/1279 trophozoite counts, imaging, at 10 µM.
Where [1] appears, read: measured here: growth inhibition at 24 h, stronger effect = higher value.

The whole screen tested about 2,500 compounds, of which about 45 (2%) were called active. Cut-off read from the data, not from the text of the source: active = inhibition mostly above about 45% (no sharp cut-off); inactive = mostly below about 37%. Shown is part of a subset that was picked to be rich in actives.

As for `CCCNS(=O)(=O)c1cc(-c2nc(-c3cccc(Cl)c3)cs2)n(C)c1C`, the inhibition runs as follows: (stronger effect = higher value) 32.9% (inactive); under setting [1], 21.9%.

As to `CN(Cc1ccccc1)C(=O)c1cccc2c1CCN2C(=O)Nc1ccccc1`, the molecule was classed as inactive. The molecule further showed an inhibition under setting [1] of 2.8%.

Consider `CCc1c(C2CCN(C(=O)C3COc4ccccc4O3)CC2)noc1N` (stereo not given), for which the inhibition entry was “inactive”.

As for `Cc1ccc(NC(=O)N2CCCC(C)(C(=O)NCc3ccc(F)cc3)C2)cc1` (stereo not given), the inhibition entry was “inactive”.

Consider `Cc1ccc(C(=O)Nc2cc(-c3nc(C)cs3)sc2C)cc1`, for which the inhibition by setting is: (stronger effect = higher value) 56.1% (active); under setting [1], 28%.

With `Cc1csc(-c2ccc(CNC(=O)c3cncc(Br)c3)cc2)n1`, the inhibition result is “inactive”.

As to `COc1ccc(C(=O)Nc2cc(-c3nc(C)cs3)sc2C)cc1OC`, the inhibition was 27.2% (inactive) (stronger effect = higher value) and 11.4% under setting [1].

For `O=C(c1cc(Cl)c[nH]1)N1CCCN(Cc2cscn2)CC1`, the inhibition result was “inactive”.

Regarding `Cc1noc2nc(-c3ccccc3F)cc(C(=O)N3CCCC3c3nnc4ccccn34)c12` (stereo not given), the inhibition result is “inactive”.

Consider `O=C1CCCc2cc(S(=O)(=O)N3CCN(c4ccccc4)CC3)ccc2N1`, for which the inhibition reads like this: (stronger effect = higher value) 19.1% (inactive); under setting [1], 8.5%.

Take `CC1(c2ccco2)NC(=O)N(Cc2cn(-c3ccccc3)nc2-c2ccccc2)C1=O` (stereo not given): the inhibition entry is “inactive”.

`Cc1cc2[nH]c(C(=O)Nc3ccccc3C)c(CN3CCOCC3)c2s1`: the inhibition runs as follows: (stronger effect = higher value) 97.7% (active); under setting [1], 94.7%.

As for `Cc1sc2cc(C(=O)NC(C)(C)C)[nH]c2c1CN1CCOCC1`, the inhibition runs as follows: (stronger effect = higher value) 2.4% (inactive); under setting [1], 3%.

As to `COc1ccc(CNC(=O)c2[nH]c3cc(C)sc3c2CN2CCCC2)cc1`, the inhibition (stronger effect = higher value) was 35.5% (inactive) and the inhibition under setting [1] turned out to be 10.1%.

In the case of `Cc1ccc(S(=O)(=O)N2CCc3nc(N4CCOCC4)[nH]c(=O)c3CC2)cc1C`, the inhibition entry is “inactive”.

On to `Cc1cc(C)c(S(=O)(=O)N2CCN(C)c3ccccc32)c(C)c1`, for which the inhibition result is “inactive”.

With `O=S(=O)(Cc1ccccc1)Nc1cccc(-c2nnc(Cc3ccc4c(c3)OCO4)o2)c1`, the inhibition (stronger effect = higher value) is 46.9% (active) and the inhibition under setting [1] came out at 17.2%.

As for `CCOC(=O)c1ccc(S(=O)(=O)Nc2cccc(-c3nnc(-c4ccccc4)o3)c2)cc1`, the inhibition (stronger effect = higher value) is 2.3% (inactive).

Take `CCc1nnc(-c2nnc(NCc3ccc4c(c3)OCO4)c3ccccc23)o1`: the outcome was inactive. Moreover, under setting [1], the inhibition amounted to 3%.

In the case of `c1cnc(N2CCN(c3ncnc4nc[nH]c34)CC2)nc1`, the inhibition (stronger effect = higher value) is 0.6% (inactive).

Regarding `O=C(CN1C(=O)CCCc2ccccc21)NCCc1ccco1`, the inhibition result is “inactive”.

With `Cc1cc(-c2cc(C(=O)Nc3ccc(N4CCN(C)CC4)nc3)c3cnn(C(C)C)c3n2)c(C)o1`, the inhibition is, setting by setting: (stronger effect = higher value) 98.2% (active); under setting [1], 95.9%.

With `Cc1cc(-c2cc(C(=O)Nc3c(C)n(C)n(-c4ccccc4)c3=O)c3cnn(C(C)C)c3n2)c(C)o1`, the outcome was inactive. The inhibition under setting [1] came to 2%.

For `CC1CN(C(=O)c2cc(C3CC3)nc3c2cnn3C(C)C)CC(C)O1` (stereo not given), the inhibition entry is “inactive”.

Take `NC(=O)c1nonc1N`: the inhibition result is “inactive”.

As for `Cc1ccc(CNC(=O)c2cc(-c3ccc(C)c(C)c3)n(C3CCS(=O)(=O)C3)n2)cc1` (stereo not given), the inhibition entry is “inactive”.

As for `Cn1cc2c(n1)c(=O)n(Cc1ccccc1)c(=O)n2CC(=O)Nc1ccc2c(c1)OCCO2`, the inhibition result is “inactive”.

For the molecule `Cc1nc2c(c(=O)n1CC(=O)Nc1cccc(F)c1)CCN(Cc1ccccc1)C2`, the molecule was called inactive. The inhibition under setting [1] stood at 12%.

Take `Cn1cc2c(n1)c(=O)n(Cc1ccccc1)c(=O)n2CC(=O)Nc1cccc(F)c1`: the inhibition (stronger effect = higher value) is 62.8% (active) and the inhibition under setting [1] is 30.6%.

For the molecule `Brc1ccc(-c2nc(-c3ccc4c(c3)ncn4C3CCCC3)no2)o1`, the inhibition entry is “inactive”.

Consider `Cc1ccccc1NC(=O)c1c(C)oc2ncnc(N3CCCCC3)c12`, for which the inhibition is, setting by setting: (stronger effect = higher value) 15.9% (inactive); under setting [1], 14.5%.

As for `Cc1ccc(C(=O)N2CCN(S(=O)(=O)N3CCN(C)CC3)CC2)o1`, the inhibition entry is “inactive”.

Regarding `N=C1C(=C2Nc3ccccc3S2)CC(=O)N1C1CC1`, the outcome was inactive. Also, the inhibition under setting [1] was 2.5%.

With `COc1ccc(C(=O)N2c3ccccc3NC(=O)CC2C)cc1OC` (stereo not given), the result was inactive. The inhibition under setting [1] worked out at 2.2%.

With `COc1ccc(C)cc1N1C(=N)C(=C2Nc3ccccc3S2)C(c2ccccc2)C1=O` (stereo not given), the inhibition runs as follows: (stronger effect = higher value) 96.7% (active); under setting [1], 90.2%.

For `CCN(CC)CCCN1C(=O)C(O)=C(C(=O)c2cc3cccc(OC)c3o2)C1c1ccncc1` (stereo not given), the inhibition entry was “inactive”.

With `CCOc1cc(C)ccc1NC(=O)N1CCC12CCC2`, the inhibition entry is “inactive”.

As to `CCn1cc(CN2CCCN(C(=O)c3cc(C4CC4)on3)CC2)cn1`, the molecule was called inactive. The same molecule showed an inhibition under setting [1] of 1.1%.

Take `CN1C(=O)c2cc(NC(=O)c3ccc4c(c3)OCO4)ccc2N2CCN=C12`: the inhibition reads like this: (stronger effect = higher value) 31.6% (inactive); under setting [1], 11.7%.

As for `Cc1ccc(C(=O)Nc2ccc3c(c2)Oc2ccccc2C(=O)N3C)cc1`, the inhibition by setting is: (stronger effect = higher value) 96.8% (active); under setting [1], 90.3%.

As to `CCOc1ccc(C(=O)Nc2ccc3c(c2)N(C(C)C)C(=O)c2ccccc2O3)cc1`, the inhibition by setting is: (stronger effect = higher value) 33.8% (inactive); under setting [1], 18.7%.

`O=C(NCc1cccc(F)c1)C1CCCN(c2nc3ccccc3n3cccc23)C1` (stereo not given): the molecule was called inactive. Moreover, the inhibition under setting [1] was determined as 2.2%.

In the case of `CNC(=O)N1C[C@@H](CN(C)C)[C@@H](C2CCN(Cc3ccccn3)CC2)C1`, the inhibition result is “inactive”.

As to `Cc1ccccc1NC(=O)Cn1ccc2sccc2c1=O`, the inhibition (stronger effect = higher value) is 19.9% (inactive).

On to `Cc1ccc(-n2c(=O)c3c(cnn3C)n(CC(=O)Nc3ccccc3C)c2=O)cc1`, for which the inhibition reads like this: (stronger effect = higher value) 76.9% (active); under setting [1], 53.9%.

Consider `CCCCNC(=O)Cn1c(=O)c2c(C)cc(C)nc2n(-c2ccccc2)c1=O`, for which the inhibition (stronger effect = higher value) is 4.4% (inactive).
